Experimental findings from PubChem BioAssay are described below.

Active and inactive are the calls of the source. Unless noted, no rule for the calls is given here.

Test [1] can be described thus: compounds binding Alexa647 anti-His antibody – biochemical, small-molecule microarray, 635 nm fluorescence, artefact control for SMM control protein annotation, primary screen (AID 1128).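 Also: score merges feature fluorescence with signal-to-noise for each printed compound spot.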 The settings on record: higher = more signal.
Test [2] concerns Human papillomavirus type 1a E7 protein (residues 1-88). The test is described as follows: HPV1a E7 small-molecule binders, primary screen, biochemical, small-molecule microarray, residues 1-88, 635 nm (AID 1129). The settings on record: small-molecule microarray binding, fluorescence 635 nm; higher = more signal.
Test [3] has as its target Focal adhesion kinase 1 (Homo sapiens) (UniProt Q05397). Put plainly: PTK2 protein binding on printed compound slides – biochemical, small-molecule microarray, 635/667 nm fluorescence, BSA, DTT, primary screen (AID 1130).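 Also: composite of spot emission at 667 nm and signal to noise over triplicate slides.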 The settings on record: 635 nm fluorescence, higher = more signal.
Test [4] has as its system Fibrinogen (Alexa647-labelled). The test is described as follows: Alexa647-fibrinogen binding to printed small molecules – biochemical, small-molecule microarray, 635/667 nm fluorescence, artefact control for SMM control-protein annotation, profiling panel (AID 1131).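 Also: z-score merges 667 nm fluorescence with per-spot signal-to-noise over triplicate slides.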 The settings on record: fibrinogen-A647 binding fluorescence, higher = more signal.
Test [5] has as its target Follistatin (Homo sapiens) (UniProt P19883). Put plainly: FST protein binding to printed compounds – biochemical, small-molecule microarray, 635/667 nm fluorescence, primary screen (AID 1132). The settings on record: 635 nm fluorescence, higher = more signal.
The target of test [6] is Fibroblast growth factor 2 (Homo sapiens) (UniProt P09038). Put plainly: basic fibroblast growth factor binding to printed compounds – biochemical, small-molecule microarray, 635/667 nm fluorescence, primary screen (AID 1133). The settings on record: FGF2, fluorescence 635/667, higher = more signal.
Chain of Fibroblast growth factor 2 (Homo sapiens) (P09038 whole entry, looked up): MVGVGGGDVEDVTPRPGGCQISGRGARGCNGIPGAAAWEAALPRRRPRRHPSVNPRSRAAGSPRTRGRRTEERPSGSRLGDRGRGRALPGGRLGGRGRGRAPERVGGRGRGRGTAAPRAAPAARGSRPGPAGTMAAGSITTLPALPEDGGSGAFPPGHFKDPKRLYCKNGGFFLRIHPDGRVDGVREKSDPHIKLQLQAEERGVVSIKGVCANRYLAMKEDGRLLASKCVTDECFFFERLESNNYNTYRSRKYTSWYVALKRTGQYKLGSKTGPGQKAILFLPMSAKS
A short description of test [7]: JC-1 mitochondrial potential readout, lung cancer cells – cell-based, A549, JC-1 fluorescence, basal, 24 h, 100 nL, profiling panel (AID 1138).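 Also: A549 lung adenocarcinoma cells under basal conditions with no added stimulus; test concentration not given here.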 The settings on record: higher = more signal.
The subject of test [8] is Lefty1. The test is described as follows: Lefty1 protein binding to printed compounds – biochemical, small-molecule microarray, 635/667 nm fluorescence, primary screen (AID 1139). The settings on record: fluorescence 635/667, higher = more signal.
For test [9], the system named is wheat germ agglutinin (Triticum aestivum), Alexa647-labelled. Put plainly: Alexa647-WGA lectin binding to printed small molecules – biochemical, small-molecule microarray, 635/667 nm fluorescence, artefact control for SMM control-protein annotation, profiling panel (AID 1140).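 Also: score merges 667 nm feature emission with signal to noise over triplicate slides.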 The settings on record: WGA-A647 binding, 635 nm fluorescence, higher = more signal.
Test [10] addresses Luciferin 4-monooxygenase (Photinus pyralis) (UniProt P08659). The test is described as follows: inhibition of purified Photinus pyralis luciferase – biochemical, luminescence, purified enzyme, 2006 set, primary screen (AID 1141).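 Also: cell-free assay with purified firefly luciferase at 100 ng per well in PBS; test concentration not given here.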 The settings on record: purified firefly luciferase, SteadyGlo luminescence, 30 min; higher = more signal, called active from +8 up or from −8 down.
Test [11] has as its system Wnt5a (protein binding on small-molecule microarray). The test is described as follows: small molecules binding Wnt5a protein – biophysical, small-molecule microarray, 635/667 nm fluorescence, primary screen (AID 1142).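 Also: fluorescence read at 667 nm with signal to noise per printed feature.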 The settings on record: 635 nm fluorescence, higher = more signal.
Test [12] can be described thus: ATP-based viability of Huh7 replicon cells – cell-based, CellTiter-Glo luminescence, basal, 48 h, cytotoxicity control for HCV replication inhibitor project, primary screen (AID 1143).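 Also: Huh7 hepatoma cells carrying a hepatitis C replication reporter with no stimulus; test concentration not given here.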 The settings on record: higher = more signal, called active from +8 up or from −8 down.
Test [13] in a line: Pseudomonas biofilm growth suppression – PAO1 strain, BacTiter-Glo luminescence, LB-PBS, primary screen (AID 1144). The settings on record: P. aeruginosa PAO1 biofilm, 12 h, higher = more signal.
A short description of test [14]: basal CRE-LacZ reporter activity in PC12 – cell-based, unstimulated, primary screen (AID 1145). The settings on record: no forskolin, luminescence, 4.5 h, higher = more signal, called active from +8 up or from −8 down.
Test [15] is described as follows: forskolin-driven CRE-LacZ activity in PC12 – cell-based, CRE-LacZ reporter, forskolin-stimulated, primary screen (AID 1146).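 Also: PC12 cells with 6xCRE LacZ reporter stimulated by forskolin 10 µM; beta-galactosidase reporter signal reflecting CREB driven transcription.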 The settings on record: luminescence, 4.5 h, higher = more signal, called active from +8 up or from −8 down.
The target of test [16] is Streptavidin (Streptomyces avidinii) (UniProt P22629). Put plainly: compounds binding control protein streptavidin – biophysical, small-molecule microarray, 635/667 nm fluorescence, artefact control for SMM compound annotation, primary screen (AID 1147).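 Also: signal reflects streptavidin binding to arrayed compounds as a control protein.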 The settings on record: higher = more signal.
Chain of Streptavidin (Streptomyces avidinii) (P22629 whole entry, looked up): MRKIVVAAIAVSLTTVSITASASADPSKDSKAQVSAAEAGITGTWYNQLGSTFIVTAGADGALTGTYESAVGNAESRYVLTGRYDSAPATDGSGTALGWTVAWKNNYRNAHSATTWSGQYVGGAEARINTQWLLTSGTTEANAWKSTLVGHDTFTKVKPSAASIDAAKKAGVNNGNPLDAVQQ
Test [17] can be described thus: probe aInhba binding on compound microarray – biochemical, small-molecule microarray, 635/667 nm fluorescence, primary screen (AID 1148).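 Also: score merges 667nm spot fluorescence with signal-to-noise for antibody binding to printed compounds.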 The settings on record: higher = more signal.
The target in test [18] is Torsin-1A (Homo sapiens) (UniProt O14656). Put plainly: TOR1A wild-type binding on microarray – cell lysate, small-molecule microarray, lysate, 635/667 nm, primary screen (AID 1149). The settings on record: COS7 hTOR1A-WT lysate, 635 nm fluorescence, higher = more signal.
Chain of Torsin-1A (Homo sapiens) (O14656 whole entry, looked up): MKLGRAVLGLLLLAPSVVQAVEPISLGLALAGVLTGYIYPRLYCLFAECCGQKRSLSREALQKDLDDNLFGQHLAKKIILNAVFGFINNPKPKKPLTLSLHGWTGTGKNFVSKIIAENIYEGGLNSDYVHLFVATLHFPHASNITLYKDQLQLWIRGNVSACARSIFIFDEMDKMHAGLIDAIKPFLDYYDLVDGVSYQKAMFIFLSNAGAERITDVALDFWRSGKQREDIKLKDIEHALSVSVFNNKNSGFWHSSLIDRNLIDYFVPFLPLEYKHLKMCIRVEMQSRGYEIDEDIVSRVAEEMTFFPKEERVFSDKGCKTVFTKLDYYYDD
Test [19] shares this target. Put plainly: torsin A mutant lysate binding on microarrays – cell lysate, small-molecule microarray, COS7 lysate, 635/667 nm fluorescence, primary screen (AID 1150).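 Also: score pools 667 nm emission and signal to noise measuring lysate protein binding.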 The settings on record: COS7 hTOR1A mutant lysate, 635 nm fluorescence, higher = more signal.
In test [20] the test system is Sonic hedgehog protein (Shh). The test is described as follows: Sonic hedgehog microarray binding compounds – biochemical, small-molecule microarray, 635/667 nm fluorescence, primary screen (AID 1151).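 Also: Shh protein binding to compounds spotted on small-molecule microarray slides; score combines spot fluorescence intensity with signal-to-noise across triplicate slides.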 The settings on record: 635 nm fluorescence, higher = more signal.

Chain of Focal adhesion kinase 1 (Homo sapiens) (Q05397 whole entry, looked up): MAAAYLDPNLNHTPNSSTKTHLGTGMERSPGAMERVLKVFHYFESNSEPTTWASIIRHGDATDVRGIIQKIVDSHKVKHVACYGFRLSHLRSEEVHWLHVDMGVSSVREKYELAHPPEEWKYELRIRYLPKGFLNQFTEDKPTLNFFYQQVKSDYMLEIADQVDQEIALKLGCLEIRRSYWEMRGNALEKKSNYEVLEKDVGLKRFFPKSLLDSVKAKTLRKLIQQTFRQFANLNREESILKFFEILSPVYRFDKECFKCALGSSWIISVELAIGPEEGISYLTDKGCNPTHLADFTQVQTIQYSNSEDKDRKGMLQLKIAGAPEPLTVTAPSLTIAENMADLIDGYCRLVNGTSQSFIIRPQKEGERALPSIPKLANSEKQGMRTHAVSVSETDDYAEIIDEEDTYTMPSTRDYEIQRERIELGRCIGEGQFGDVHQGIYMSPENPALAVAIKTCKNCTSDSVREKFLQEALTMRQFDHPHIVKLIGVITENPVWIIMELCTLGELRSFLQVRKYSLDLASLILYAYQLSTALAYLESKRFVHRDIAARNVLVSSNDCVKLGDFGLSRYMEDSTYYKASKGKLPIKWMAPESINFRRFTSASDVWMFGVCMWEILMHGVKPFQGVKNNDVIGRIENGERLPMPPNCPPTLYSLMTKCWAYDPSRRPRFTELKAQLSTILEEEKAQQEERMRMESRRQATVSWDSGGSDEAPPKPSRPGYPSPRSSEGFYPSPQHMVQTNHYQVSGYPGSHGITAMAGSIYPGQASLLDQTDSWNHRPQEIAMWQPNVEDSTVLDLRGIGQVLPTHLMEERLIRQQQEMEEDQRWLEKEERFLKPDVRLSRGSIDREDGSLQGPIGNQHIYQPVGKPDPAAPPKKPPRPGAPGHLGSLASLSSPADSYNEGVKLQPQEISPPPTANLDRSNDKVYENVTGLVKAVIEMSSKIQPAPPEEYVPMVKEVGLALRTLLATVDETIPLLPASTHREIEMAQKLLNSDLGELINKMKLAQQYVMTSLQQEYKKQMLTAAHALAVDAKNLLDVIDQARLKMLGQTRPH
Chain of Luciferin 4-monooxygenase (Photinus pyralis) (P08659 whole entry, looked up): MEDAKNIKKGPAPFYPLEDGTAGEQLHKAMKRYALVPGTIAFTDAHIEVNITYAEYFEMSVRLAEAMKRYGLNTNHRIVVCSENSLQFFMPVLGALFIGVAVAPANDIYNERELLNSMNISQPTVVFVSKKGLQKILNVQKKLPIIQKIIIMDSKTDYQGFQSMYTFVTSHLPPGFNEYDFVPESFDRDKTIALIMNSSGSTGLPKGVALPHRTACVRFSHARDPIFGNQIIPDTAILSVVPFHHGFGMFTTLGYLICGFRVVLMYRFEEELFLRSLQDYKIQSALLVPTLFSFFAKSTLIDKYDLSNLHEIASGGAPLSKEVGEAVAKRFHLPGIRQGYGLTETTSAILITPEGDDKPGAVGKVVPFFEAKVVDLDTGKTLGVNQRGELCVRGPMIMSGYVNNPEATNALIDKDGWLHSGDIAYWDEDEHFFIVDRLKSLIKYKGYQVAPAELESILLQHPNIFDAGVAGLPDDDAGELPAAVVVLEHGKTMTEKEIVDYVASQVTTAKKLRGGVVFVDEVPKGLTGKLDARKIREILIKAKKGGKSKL
Chain of Follistatin (Homo sapiens) (P19883 whole entry, looked up): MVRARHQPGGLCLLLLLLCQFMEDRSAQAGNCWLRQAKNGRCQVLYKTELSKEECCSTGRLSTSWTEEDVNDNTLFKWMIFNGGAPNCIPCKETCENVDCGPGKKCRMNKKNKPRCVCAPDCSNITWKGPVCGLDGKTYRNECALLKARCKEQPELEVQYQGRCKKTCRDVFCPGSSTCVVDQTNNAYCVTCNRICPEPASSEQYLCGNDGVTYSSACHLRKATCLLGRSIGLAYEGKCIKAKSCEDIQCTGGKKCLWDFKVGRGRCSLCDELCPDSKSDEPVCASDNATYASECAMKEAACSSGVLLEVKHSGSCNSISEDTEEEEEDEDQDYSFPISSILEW

With `C=CCOC(=O)[C@@H]1[C@H]2C(=O)O[C@H](c3ccccc3)[C@H](c3ccccc3)N2[C@H](c2ccc(OCCOC(=O)[C@@H]3C[C@@H]4C(=O)N[C@@H](Cc5ccccc5)C(=O)N4[C@@H]3c3ccc(O)cc3)cc2)[C@@]12C(=O)Nc1ccc(I)cc12`, the composite z-score was found to be 1.11 in test [1]; 0.947 in test [2]; 0.375 in [3]; 0.799 in test [4]; 1.41 in test [5]; 1.61 in test [6]. Further, the composite z-score in [8] turned out to be 1.41; in test [9], 0.844; in [11], 0.425; in [16], 0.122; in test [17], 0.0154; in test [18], 0.521. Also, the composite z-score came to 0.38 in test [19] and 2.22 in test [20]. Besides, the z-score in test [7] was -1.53; in [10], 0.304 (inactive); in test [12] it was -1.28 (inactive); in test [13] it was -0.606 (inactive); in test [14] it was -0.537 (inactive); in test [15] it was -0.526 (inactive).

Turning to `COCCOC(=O)N1C(=O)[C@@]2(c3cc(C#CCNC(N)=O)ccc31)[C@H](C(=O)NC[C@H](O)c1ccccc1)[C@H]1C(=O)O[C@H](c3ccccc3)[C@H](c3ccccc3)N1[C@@H]2c1ccccc1OCCO`, the composite z-score in test [1] was found to be 1.06; in test [2] it was 0.769; in [3], 0.564; in [4], 0.762; in [5] it was 1.07; in test [6] it was 0.73. The composite z-score in test [8] is 0.946; in [9] it was 0.592; in [11] it was 0.8; in [16], -0.198; in test [17], 0.801; in [18], 0.403. Moreover, the composite z-score in [19] is 0.593; in [20], 1.08. For the same compound, the z-score in test [7] was -1.08; in [10], -0.533 (inactive); in test [12], -0.417 (inactive); in test [13], -0.0351 (inactive); in [14], -0.199 (inactive); in [15] it was -0.972 (inactive).

In the case of `CCCCCCC#C[Si](O[C@H](c1ccccc1)c1cn([C@H](CO)Cc2ccccc2)nn1)(C(C)C)C(C)C`, the composite z-score in test [1] is 0.355; in test [2] it was -0.116; in test [3], -0.074; in test [4], -1.29; in [5], -0.193; in [6] it was -0.489. Moreover, the composite z-score in [8] is 0.65; in [9], 0.207; in test [11] it was -0.193; in [16] it was -0.463; in [17] it was -0.128; in test [18], -1.01. Moreover, the composite z-score in test [19] is 0.211; in test [20] it was 0.537. Moreover, the z-score in [7] was -0.319; in [10] it was 0.751 (inactive); in [12] it was -0.866 (inactive); in test [13], -0.235 (inactive); in [14], -0.215 (inactive); in test [15], -0.0183 (inactive).

Consider `COC(=O)[C@@]1(Cc2ccc(F)cc2)[C@H]2c3cc(C(=O)N(C)C)n(CC4CC4)c3C[C@H]2CN1C(=O)c1ccccc1`, for which the composite z-score is 1.54 in [1]; 1.21 in test [2]; -0.0938 in test [3]; 0.94 in [4]; 0.581 in test [5]; -0.272 in test [6]. Also, the composite z-score in test [8] is -0.12; in test [9], 1.08; in test [11] it was 1.96; in test [16], 1.79; in test [17], 1.56; in [18] it was -0.532. The composite z-score in [19] is 0.224; in test [20], -1.04. The z-score in test [7] is 0.524; in test [10], 0.184 (inactive); in [12], -2.68 (inactive); in test [13], 0.163 (inactive); in test [14] it was 1.54 (inactive); in test [15], 0.581 (inactive).

For the compound `COCCOC(=O)N1C(=O)[C@@]2(c3cc(C#CCCO)ccc31)[C@H](C(=O)N1CCN(c3ncccn3)CC1)[C@H]1C(=O)O[C@H](c3ccccc3)[C@H](c3ccccc3)N1[C@@H]2c1ccccc1OCCO`, the composite z-score worked out at 0.475 in [1]; 1.23 in [2]; 0.868 in test [3]; 0.972 in [4]; 1.35 in test [5]; 0.821 in [6]. Moreover, the composite z-score in test [8] was 0.828; in test [9], 1.04; in test [11] it was 0.0536; in test [16], 1.08; in test [17] it was -0.0983; in [18] it was 0.259. Also, the composite z-score in [19] amounted to 0.829; in test [20], 0.842. Further, the z-score in test [7] was -0.778; in test [10], 1.23 (inactive); in test [12], -2.42 (inactive); in [13], -0.173 (inactive); in [14], -0.698 (inactive); in test [15] it was -0.228 (inactive).
